GIRK2 activ = activators of human GIRK2 potassium channels; HEK293-GIRK2 thallium flux, Thallos fluorescence, MPD; calls only for hits at 25 µM; actives 0.05% (n = 63,000); P48051; call rule not given here
Target sequence (P48051 whole entry, looked up): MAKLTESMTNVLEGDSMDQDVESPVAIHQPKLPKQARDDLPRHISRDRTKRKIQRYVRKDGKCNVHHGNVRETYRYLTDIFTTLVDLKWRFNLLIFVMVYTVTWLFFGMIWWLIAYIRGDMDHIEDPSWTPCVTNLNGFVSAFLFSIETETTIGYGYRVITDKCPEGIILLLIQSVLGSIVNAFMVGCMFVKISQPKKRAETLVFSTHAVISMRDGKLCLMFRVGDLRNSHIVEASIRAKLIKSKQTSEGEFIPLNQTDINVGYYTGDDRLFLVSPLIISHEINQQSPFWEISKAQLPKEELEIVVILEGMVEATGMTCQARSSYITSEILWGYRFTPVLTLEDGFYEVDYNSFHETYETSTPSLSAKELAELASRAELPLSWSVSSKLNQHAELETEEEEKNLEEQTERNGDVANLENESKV
An asterisk follows results filed as active; i = inactive; + = active, no number. This is one part of a sample in which hits are shown more often than they occur.

SMILES | GIRK2 activ
CC1CCN(c2cc(NC(=O)c3cc(-c4cccs4)nn3C)ncn2)CC1 | i
CSc1cccc(NC(=O)C(=O)NCC2(c3ccccc3)CCOCC2)c1 | i
COc1coc(C(=O)Nc2ccc(C)c(Cl)c2)cc1=O | i
Cc1cccc(NC(=O)CSc2nccn2-c2cccc(C(=O)NCc3cccs3)c2)c1C | i
CCCCn1c(=O)c2ccccc2n(Cc2nc(-c3cccc(OC)c3)no2)c1=O | i
COc1ccc(CNC(=O)c2[nH]c3ccc(C)cc3c2NC(=O)c2ccc(Cl)cc2)cc1OC | i
CCN(CC)c1ccc(-c2noc(CN3CCN(c4ccccc4Cl)CC3)n2)cn1 | i
CCOC(=O)Cn1c(=O)c2c(nc3n(-c4ccccc4OC)c(-c4ccccc4)cn23)n(C)c1=O | i
COC(=O)c1ccccc1NC(=O)c1nnn(-c2ccccc2)c1-c1ccccn1 | i
O=C(NCc1ccc2c(c1)OCO2)C(=O)Nc1ccc(N2CCCS2(=O)=O)cc1 | i
Cc1noc(C)c1CCC(=O)N1CC(c2nc(-c3cccc(C(F)(F)F)c3)no2)C1 | i
COCCCNC(=O)CSc1nc(-c2ccccc2)[nH]c1-c1ccc(OC)cc1 | i
COc1ccc(NC(=O)c2ccc3nn(CC(=O)NCc4ccc(C)cc4)c(=O)n3c2)cc1 | i
COCCNC(=O)C(=O)NCC(C)(O)CSC (stereo unspecified) | i
O=[N+]([O-])c1ccc(-c2nc3ccccc3s2)cc1 | i
Cc1cc(C)n(-c2ncc(NC(=O)Nc3ccc(Cl)c(C(F)(F)F)c3)cn2)n1 | i
CC1C(=O)N2CCCc3cc(NC(=O)C(=O)NCC4(O)CCOc5ccccc54)cc1c32 (stereo unspecified) | i
Cc1ccccc1NC(=O)NCCN1CCC(c2cccs2)CC1 | i
CCOc1ccc2nc(N(CCCn3ccnc3)C(=O)c3cccs3)sc2c1 | i
COc1ccc(CNC(=O)C(=O)Nc2cc3c4c(c2)CCC(=O)N4CCC3)cc1 | i
O=C(Cn1nc(-c2ccccc2)c2sc(N3CCCCC3)nc2c1=O)N1CCCc2ccccc21 | i
O=S(=O)(Nc1cnc(Oc2ccccc2F)nc1)c1ccc(OC(F)(F)F)cc1 | i
Cc1ccc2nc(C3CN(C(=O)c4cc(C)oc4C)C3)[nH]c2c1 | i
Cc1c(NC(=O)C2(c3cccs3)CCCC2)c(=O)n(-c2ccccc2)n1C | i
CC1=C(C(=O)Nc2ccc(C)c(C)c2)C(c2ccccc2F)NC(=S)N1 (stereo unspecified) | i
SMILES | GIRK2 activ
COc1ccc(-c2noc(Cn3c(=O)n(Cc4ccc(C)cc4)c(=O)c4ccccc43)n2)cc1OC | i
COc1ccc(-c2c(C(F)(F)F)oc3cc(OCC(=O)OC(C)(C)C)ccc3c2=O)cc1 | i
CS(=O)(=O)c1ccc2nc(N(Cc3ccco3)C(=O)c3ccc(Br)s3)sc2c1 | i
COc1cccc(CNC(=O)c2nnn(-c3ccccc3Cl)c2-c2ccncc2)c1 | i
COCCCNC(=O)CSc1nc(-c2ccc(OC)c(OC)c2)[nH]c1-c1ccc(F)cc1 | i
CC(=O)N(C)CC(=O)Nc1cnc(-n2ccnc2)nc1 | i
Cc1ccccc1-n1nnc(C(=O)NCc2ccc(Br)cc2)c1-c1ccncc1 | i
CSc1ccccc1NC(=O)C(=O)NCC1(c2ccccc2)CCOCC1 | +
CCOc1ccc(NC(=O)NCCc2csc(-c3cccc(F)c3)n2)cc1 | i
COc1ccccc1-c1c(C)oc2c3c(ccc2c1=O)OCN(Cc1ccncc1)C3 | i
CN(C)c1cccc(C(=O)N2CCOC(c3cc(Cl)cc(Cl)c3)C2)c1 (stereo unspecified) | i
CCCOC(=O)c1ccc(Oc2coc3c4c(ccc3c2=O)OCN(C2CCS(=O)(=O)C2)C4)cc1 (stereo unspecified) | i
Cc1nc(-c2ccc(F)cc2)sc1-c1cc(C(=O)N(C)Cc2ccccc2)n[nH]1 | i
CN(CC(=O)Nc1nc2ccc(S(C)(=O)=O)cc2s1)c1nc2c(Cl)cccc2s1 | i
COc1coc(C(=O)Nc2ccc(Oc3ccccc3)cc2)cc1=O | +
CCn1c(=O)c2c(nc3n(-c4cc(OC)ccc4OC)c(-c4ccccc4)cn23)n(C)c1=O | +
N#Cc1ccc(OC2CCN(S(=O)(=O)c3ccc(Cl)s3)CC2)nc1 | i
COc1ccc(Cl)cc1NC(=O)Nc1cnc(-n2ccnc2)nc1 | i
CSc1ccc(CNC(=O)c2nnn(-c3ccccc3C)c2-c2ccncc2)cc1 | i
O=C(NCC(c1cccs1)N1CCOCC1)C(=O)Nc1ccccc1F (stereo unspecified) | +
Cc1cccc(Cn2c(C3CC(=O)N(c4ccc(F)cc4)C3)nc3ccccc32)c1 (stereo unspecified) | i
O=C(NCCC1=CCCCC1)c1ccc(Oc2nccnc2N2CCSCC2)cc1 | i
CC1CCCN(c2ncc([N+](=O)[O-])c(N)n2)C1 (stereo unspecified) | i
Cc1ccc(C)c2sc(N(C)CC(=O)NCCc3ccc(F)cc3)nc12 | i
CN(C)S(=O)(=O)NCc1nn(C)c(=O)c2ccccc12 | i
SMILES | GIRK2 activ
CCOc1ccc(-n2c(-c3ccccc3)cn3c4c(=O)n(C)c(=O)n(C)c4nc23)cc1 | i
CCOCCCNC(=O)c1cc2cc(Cl)cc(Cl)c2oc1=O | i
CCCn1c(=O)c2c(nc3n(-c4cc(OC)ccc4OC)c(-c4ccccc4)cn23)n(C)c1=O | i
COC(=O)c1c[nH]n2c(=O)cc(CS(=O)(=O)c3ccc(C)cc3C)nc12 | i
COc1ccccc1-n1nnc(C(=O)Nc2nc(C)cs2)c1-c1ccccn1 | +
Cc1noc(CNC(=O)C2CCN(C(=O)Nc3ccccc3)CC2)n1 | i
CCOc1ccccc1N1CCN(S(=O)(=O)c2n[nH]c(C)c2C(=O)OC)CC1 | i
COc1ccccc1-n1c(-c2ccccc2)cn2c3c(=O)n(CC(C)=O)c(=O)n(C)c3nc12 | i
NC(=O)COc1ccc2c(=O)c(-c3ccc(Cl)cc3)c(C(F)(F)F)oc2c1 | +
CN(C)CCNC(=O)C(=O)c1c[nH]c2ccccc12 | i
CCOC(=O)c1cn[nH]c1S(=O)(=O)Nc1cccc(CC)c1 | i
Cc1cc(S(=O)(=O)NCCS(=O)(=O)N2CCc3ccccc32)c(Cl)cc1Cl | i
COc1ccccc1CNC(=O)c1c(O)c2sccc2[nH]c1=O | i
COC(=O)N1CCc2ccc(F)cc2C1C(=O)Nc1cccc(C)n1 (stereo unspecified) | i
CC(C)c1ccc(OCC(=O)N(Cc2ccsc2)Cc2ccco2)cc1 | i
O=C(c1ccncc1)N1CCC(c2cccs2)CC1 | i
O=C(NCc1cccc(Cl)c1)c1cn(-c2ccc(-c3nc(C4CC4)no3)cn2)cn1 | i
CC1CCN(S(=O)(=O)c2nn(Cc3ccccn3)cc2C(=O)O)CC1 | i
COc1ccc(N2CCCn3c2nc2c3c(=O)n(Cc3cccc(C)c3)c(=O)n2C)cc1 | i
O=C(Cn1nc2c3sc(N4CCCC4)nc3ncn2c1=O)Nc1ccccc1Br | i
Fc1ccc(-c2n[nH]c(=S)s2)cc1 | +
COC(=O)c1c(S(=O)(=O)N2CCN(c3cccc(Cl)c3)CC2)n[nH]c1C | +
CCOCC(=O)NCC(C)(O)c1cccs1 (stereo unspecified) | i
Cn1c(=O)[nH]c(=O)c2c1nc(SCc1ccccc1Cl)n2CCOc1ccccc1 | i
COCCCNC(=O)CSc1nc(-c2ccc(F)cc2)[nH]c1-c1ccc(F)cc1 | +

Screens (PubChem BioAssay)
